Test results from PubChem BioAssay (NCATS).
Records with an inconclusive call do not appear. Activity calls are given as the source filed them. Calls follow the shape of the dose curve; as a rule, active = well fitted curve in the direction sought with a large enough effect; inconclusive = small, poorly fitted or top-dose-only effect, or another doubt; inactive = no such curve, though single readings can be large; an effect the other way counts as inactive or inconclusive.

Legend:
HaCat = test: Cytotoxic Profiling of Annotated Libraries Using Quantitative High-Throughput Screening (AID 1296008); details: Five cell lines viability, CellTiter-Glo ATP luminescence, 48-72 h; max response: active compounds read low; also: nearly all actives have a fitted effect of over 60% in size
Procedure, shortened: (§1)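 Cytotoxicity was measured as CellTiter-Glo ATP luminescence, read after 10 min at room temperature. Compound treatment of the cells lasted 48 or 72 hr at 37 degrees Celsius in a qHTS format.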

KB-3-1 = test: as above; details: Five cell lines viability, CellTiter-Glo ATP luminescence, 48-72 h; max response: active compounds read low
Procedure, shortened: as §1

NIH3T3 = test: as above; details: Five cell lines viability, CellTiter-Glo ATP luminescence, 48-72 h; max response: active compounds read low
Procedure, shortened: as §1

C33A = test: Primary qHTS to identify gynecologic anti-cancer compounds using libraries of approved drugs and bioactive compounds (AID 1345084); details: Gynecologic cancer cell panel viability, ATPlite luminescence, 48 h; series mostly up to 57.5 µM; also: nearly all actives have a fitted effect of over 55% in size
Procedure, shortened: (§2)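 48 h compound exposure at 37 C, 5% CO2; five-point qHTS. ATPlite luminescence readout of cell ATP.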

CAOV3 = test: as above; details: Gynecologic cancer cell panel viability, ATPlite luminescence, 48 h; series mostly up to 57.5 µM
Procedure, shortened: as §2

CASKI = test: as above; details: Gynecologic cancer cell panel viability, ATPlite luminescence, 48 h; series mostly up to 57.5 µM
Procedure, shortened: as §2

Es-2 = test: as above; details: Gynecologic cancer cell panel viability, ATPlite luminescence, 48 h; series mostly up to 57.5 µM
Procedure, shortened: as §2

HeLa = test: as above; details: Gynecologic cancer cell panel viability, ATPlite luminescence, 48 h; series mostly up to 57.5 µM
Procedure, shortened: as §2

Hek293T = test: as above; details: Gynecologic cancer cell panel viability, ATPlite luminescence, 48 h, control line for the selectivity index; series mostly up to 57.5 µM
Procedure, shortened: as §2

JEG-3 = test: as above; details: Gynecologic cancer cell panel viability, ATPlite luminescence, 48 h; series mostly up to 57.5 µM
Procedure, shortened: as §2

OV90 = test: as above; details: Gynecologic cancer cell panel viability, ATPlite luminescence, 48 h; series mostly up to 57.5 µM
Procedure, shortened: as §2
% is scaled to controls: 0 for no effect and ±100 for the full control effect.

C[C@@H](O)[C@H](NC(=O)c1ccc(C#Cc2ccc(CN3CCOCC3)cc2)cc1)C(=O)NO
inactive: max response (HaCat) -21.7% | outcome (KB-3-1) | max response (NIH3T3) 3.18% | Potency (C33A) | Potency (CAOV3) | Potency (CASKI) | Potency (Es-2) | Potency (HeLa) | Potency (Hek293T) | Potency (JEG-3) | Potency (OV90)

C=C[C@H]1[C@H](O[C@@H]2O[C@H](CO)[C@@H](O)[C@H](O)[C@H]2O)OC=C(C(=O)OC)[C@H]1C[C@@H]1c2cc(O)c(O)cc2CCN1C(C)=O
inactive: max response (HaCat) 3.48% | max response (KB-3-1) -1.92% | max response (NIH3T3) -10.7% | Potency (C33A) | Potency (CAOV3) | Potency (CASKI) | Potency (Es-2) | Potency (HeLa) | Potency (Hek293T) | Potency (JEG-3) | Potency (OV90)

CC(C)(O)CC(CO)NC(=O)CC(O)CC(=O)Cc1ccccc1 (centres undefined)
inactive: max response (HaCat) 3.84% | max response (KB-3-1) 2.2% | max response (NIH3T3) 2.22% | Potency (C33A) | Potency (CAOV3) | Potency (CASKI) | Potency (Es-2) | Potency (HeLa) | Potency (Hek293T) | Potency (JEG-3) | Potency (OV90)

OC[C@H]1O[C@@H](OC(CCCCc2ccc(O)cc2)CCc2ccc(O)cc2)[C@H](O)[C@@H](O)[C@@H]1O (some centres undefined)
inactive: max response (HaCat) -20.5% | outcome (KB-3-1) | max response (NIH3T3) -27.4% | Potency (C33A) | Potency (CAOV3) | Potency (CASKI) | Potency (Es-2) | Potency (HeLa) | Potency (Hek293T) | Potency (JEG-3) | Potency (OV90)

Cn1c2ccc(F)cc2c2c(C(=O)N3CCCC3)cn(-c3ccccc3)c(=O)c21
inactive: max response (HaCat) -0.557% | outcome (KB-3-1) | max response (NIH3T3) -3.48% | Potency (C33A) | Potency (CAOV3) | Potency (CASKI) | Potency (Es-2) | Potency (HeLa) | Potency (Hek293T) | Potency (JEG-3) | Potency (OV90)

C[C@@]12C[C@]3(O)O[C@H](O1)[C@]1(COC(=O)c4ccccc4)[C@H]3C[C@@]12O[C@@H]1O[C@H](CO)[C@@H](O)[C@H](O)[C@H]1O
inactive: max response (HaCat) -7.15% | max response (KB-3-1) 8.38% | max response (NIH3T3) 3.01% | Potency (C33A) | Potency (CAOV3) | Potency (CASKI) | Potency (Es-2) | Potency (HeLa) | Potency (Hek293T) | Potency (JEG-3) | Potency (OV90)

CC(C)S(=O)(=O)NC[C@H](C)c1ccc(NC(=O)c2cc(F)cc(F)c2)cc1
inactive: max response (HaCat) -5.79% | max response (KB-3-1) 3.14% | max response (NIH3T3) 3.47% | Potency (C33A) | Potency (CAOV3) | Potency (CASKI) | Potency (Es-2) | Potency (HeLa) | Potency (Hek293T) | Potency (JEG-3) | Potency (OV90)

CCCN1CCN(c2ccc(C(=O)NC3(C(=O)NCC#N)CCCCC3)cc2)CC1
inactive: max response (HaCat) -5.96% | max response (KB-3-1) -7.48% | max response (NIH3T3) 1.62% | Potency (C33A) | Potency (CAOV3) | Potency (CASKI) | Potency (Es-2) | Potency (HeLa) | Potency (Hek293T) | Potency (JEG-3) | Potency (OV90)

CC1=C(C)C(=O)OC(C(C)C2CCC3C4C5OC5C5(O)CC(OC6OC(CO)C(OC7OC(C)C(O)C(O)C7O)C(O)C6O)CC(O)C5(C)C4CCC23C)C1 (centres undefined)
inactive: max response (HaCat) 4.81% | outcome (KB-3-1) | max response (NIH3T3) 3.69% | Potency (C33A) | Potency (CAOV3) | Potency (CASKI) | Potency (Es-2) | Potency (HeLa) | Potency (Hek293T) | Potency (JEG-3) | Potency (OV90)

C=C(C(=O)O)C1CC(O)C2(C)CCCC(=C)C2C1 (centres undefined)
inactive: max response (HaCat) -8.7% | max response (KB-3-1) -0.72% | max response (NIH3T3) 2.65% | Potency (C33A) | Potency (CAOV3) | Potency (CASKI) | Potency (Es-2) | Potency (HeLa) | Potency (Hek293T) | Potency (JEG-3) | Potency (OV90)

C=CC1(C)C=C2C(=O)OC(=O)C3=C(CCCC3(C)C)C2(O)CC1 (centres undefined)
inactive: max response (HaCat) 1.65% | max response (KB-3-1) 7.97% | max response (NIH3T3) 0.193% | Potency (C33A) | Potency (CAOV3) | Potency (CASKI) | Potency (Es-2) | Potency (HeLa) | Potency (Hek293T) | Potency (JEG-3) | Potency (OV90)

COC1C(=O)CCC2(CO2)C1(O)C1(C)OC1CC=C(C)C (centres undefined)
inactive: max response (HaCat) -2.7% | max response (KB-3-1) 6.79% | max response (NIH3T3) -14.1% | Potency (C33A) | Potency (CAOV3) | Potency (CASKI) | Potency (Es-2) | Potency (HeLa) | Potency (Hek293T) | Potency (JEG-3) | Potency (OV90)

CSc1ccc(C(=O)N[C@@H]2CCCC[C@@H]2NC(=O)CNC(=O)c2cc(C(F)(F)F)ccc2NC(=O)NC(C)C)cc1
inactive: max response (HaCat) -8.38% | max response (KB-3-1) -4.76% | max response (NIH3T3) 0.151% | Potency (C33A) | Potency (CAOV3) | Potency (CASKI) | Potency (Es-2) | Potency (HeLa) | Potency (Hek293T) | Potency (JEG-3) | Potency (OV90)

CC1=CC2/C=C(\C)CC[C@@H](O)[C@@H](O)[C@@H]3O[C@@H]3C(=O)[C@]23C(=O)N[C@@H](CC(C)C)[C@@H]3[C@@H]1C (some centres undefined)
inactive: max response (HaCat) -27.7% | max response (KB-3-1) -2.72% | max response (NIH3T3) 1.23% | Potency (C33A) | Potency (CAOV3) | Potency (CASKI) | Potency (Es-2) | Potency (HeLa) | Potency (Hek293T) | Potency (JEG-3) | Potency (OV90)
